Consider 14 molecules from PubChem BioAssay (NCI).

Test systems include SK-MEL-2 melanoma; EKVX NSCLC; SN12C renal; UO-31 renal; TK-10 renal; CAKI-1 renal; A498 renal; CCRF-CEM leukemia; MOLT-4 leukemia.
Holding throughout (assay): NCI-60 one-dose screen, 48 h (100 = growth as untreated, 0 = no growth, -100 = all killed)
Common to all, as to conditions: 10 µM unless noted

The structures appear in SMILES notation. Compounds without any hit were thinned out: in the full panel of roughly 83,000, 20% have a hit.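 In brief: 96-well plates, 48 h treatment, single concentration, percent growth endpoint.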 A number with no mark means an inactive call. Active and inactive are the calls of the source. How the source made its calls: active means growth percent below 10; inactive means the rest.

Consider `Cc1ccc(C(=O)Nc2cccc(C#Cc3cccc4[nH]nc(N)c34)c2)cc1C(F)(F)F`, for which the growth in the experiment on SK-MEL-2 melanoma is 29.2%; with EKVX NSCLC it was 92.4%; in the experiment on SN12C renal, 65.2%; in the experiment with UO-31 renal, 36.7%; in the experiment on TK-10 renal, 86.6%; with CAKI-1 renal, 120%. Further, the values for the growth in the experiment on A498 renal, in the experiment with CCRF-CEM leukemia and in the experiment on MOLT-4 leukemia were 81.2%, 52.9% and 45%, respectively.
For `Cc1ccc2c(-c3nnc(N)s3)cc(=O)oc2c1C`, the growth is 110% with SK-MEL-2 melanoma; 97.3% with EKVX NSCLC; 99.8% in the experiment on SN12C renal; 80.2% in the experiment on UO-31 renal; 102% with TK-10 renal; 94.1% with CAKI-1 renal. Moreover, the growth in the experiment on A498 renal was 85.1%; in the experiment on CCRF-CEM leukemia, 39.2%; with MOLT-4 leukemia, 102%.
Regarding `CCN1CCN(C(=O)[C@]23CC[C@@H](C)[C@H](C)[C@@H]2C2=CC[C@@H]4[C@@]5(C)C/C(=C/c6cccnc6)C(=O)C(C)(C)[C@@H]5CC[C@@]4(C)[C@]2(C)CC3)CC1`, the growth was 28.3% in the experiment with SK-MEL-2 melanoma; 41.5% in the experiment with EKVX NSCLC; 29.6% with SN12C renal; 10.5% in the experiment on UO-31 renal; 43.1% with TK-10 renal; 39.8% in the experiment with CAKI-1 renal. The growth in the experiment on A498 renal was 43.8%; in the experiment on CCRF-CEM leukemia, 8.77% (active); in the experiment on MOLT-4 leukemia it was 2.7% (active).
In the case of `Cc1cccc(-c2nc(Nc3ccc4ncsc4c3)c3ccccc3n2)n1`, the growth in the experiment on SK-MEL-2 melanoma was 83.8%; in the experiment on EKVX NSCLC it was 79.1%; in the experiment on SN12C renal it was 92%; in the experiment with UO-31 renal it was 69.1%; in the experiment on TK-10 renal, 87.2%; with CAKI-1 renal it was 105%. Besides, the growth is 83.6% in the experiment with A498 renal, 37.5% in the experiment on CCRF-CEM leukemia and 64.2% with MOLT-4 leukemia.
In the case of `COc1ccc(/C=C2\CN(C(=O)C(Cl)Cl)C/C(=C\c3ccc(OC)cc3)C2=O)cc1`, the growth in the experiment with SK-MEL-2 melanoma was 68.6%; in the experiment with EKVX NSCLC, 14.5%; with SN12C renal it was -38.9% (active); with UO-31 renal it was -97.8% (active); with TK-10 renal it was 20.4%; with CAKI-1 renal it was -18.9% (active). For the same molecule, the figures for the growth in the experiment with A498 renal and in the experiment on CCRF-CEM leukemia were -73.1% (active) and 9.77% (active), respectively.
For the molecule `C=C1C(=O)O[C@H]2[C@H]1CC/C(CNC(=O)c1c[nH]c3ccc(F)cc13)=C\CC[C@@]1(C)O[C@@H]21`, the growth is 45.1% in the experiment with SK-MEL-2 melanoma; 60.3% with EKVX NSCLC; 47.5% in the experiment with SN12C renal; -79.2% (active) in the experiment with UO-31 renal; -51.7% (active) in the experiment with TK-10 renal; 16.2% in the experiment on CAKI-1 renal. The figures for the growth in the experiment with A498 renal, in the experiment with CCRF-CEM leukemia and in the experiment with MOLT-4 leukemia were 15.4%, -21% (active) and -39.7% (active), respectively.
Take `CC(C)(C)n1cc(-c2ccnc(NCCCNS(=O)(=O)c3ccc(C(F)(F)F)cc3)c2)c(-c2cccc(F)c2)n1`: the growth is 93.6% in the experiment with SK-MEL-2 melanoma; 78.7% in the experiment with EKVX NSCLC; 82.8% in the experiment with SN12C renal; 78% in the experiment with UO-31 renal; 108% in the experiment with TK-10 renal; 90.3% in the experiment with CAKI-1 renal. In addition, the growth with A498 renal was 92.5%; with CCRF-CEM leukemia it was 73.8%; with MOLT-4 leukemia it was 65.3%.
With `COc1cccc(C(=O)NNc2nc(Cl)nc(Cl)n2)c1`, the growth is 96.3% in the experiment on SK-MEL-2 melanoma; 98% in the experiment with EKVX NSCLC; 100% in the experiment with SN12C renal; 88.4% in the experiment with UO-31 renal; 104% in the experiment with TK-10 renal; 96.1% with CAKI-1 renal. Moreover, the growth in the experiment with A498 renal is 96.6%; in the experiment with CCRF-CEM leukemia, 101%; in the experiment with MOLT-4 leukemia it was 101%.
`C=C1CC[C@@H]2C(C)(C)[C@@H](O)CC[C@@]2(C)[C@@H]1COc1ccc2ccc(=O)oc2c1`: the growth was 88.3% with SK-MEL-2 melanoma; 60.3% in the experiment on EKVX NSCLC; 74.9% with SN12C renal; 52.6% in the experiment on UO-31 renal; 95% with TK-10 renal; 73.5% in the experiment on CAKI-1 renal. The growth in the experiment with A498 renal was 68.9%; with CCRF-CEM leukemia it was 60.8%; with MOLT-4 leukemia it was 47.4%.
Consider `COc1ccc(-c2ccc(-c3ccc(C(=N)N)nc3)s2)cc1Cl`, for which the growth was 102% in the experiment with SK-MEL-2 melanoma; 56.4% in the experiment with EKVX NSCLC; -81.7% (active) in the experiment with SN12C renal; -94.8% (active) in the experiment on UO-31 renal; 94.5% with TK-10 renal; -90.2% (active) with CAKI-1 renal. The growth was 88.2% in the experiment on A498 renal, -49% (active) in the experiment with CCRF-CEM leukemia and -49.3% (active) with MOLT-4 leukemia.
With `Cc1cc(Nc2ccc(C(=O)N3CCCC3)cc2)nc(NCCCNc2ccnc3cc(Cl)ccc23)n1`, the growth with SK-MEL-2 melanoma is 99.5%; with EKVX NSCLC it was 101%; with SN12C renal it was 85%; in the experiment with UO-31 renal it was 86.7%; in the experiment on TK-10 renal, 106%; in the experiment with CAKI-1 renal, 99.1%. The results for the growth in the experiment with A498 renal, in the experiment with CCRF-CEM leukemia and in the experiment on MOLT-4 leukemia were 95.2%, 65.3% and 36.9%, respectively.
Consider `Cn1cc(-c2csc(-c3c[nH]c4ccc(F)cc34)n2)c2ccnc(Cl)c21`, for which the growth is 104% with SK-MEL-2 melanoma; 65.6% with EKVX NSCLC; 73.6% in the experiment on SN12C renal; 53% in the experiment with UO-31 renal; 69.8% with TK-10 renal; 69.8% in the experiment with CAKI-1 renal. The growth was 42.5% with A498 renal, 50.5% in the experiment on CCRF-CEM leukemia and 64.9% with MOLT-4 leukemia.
In the case of `O=C(/C=C/c1ccc(Cl)cc1)c1cccc(OCCCOc2cccc(C(=O)/C=C/c3ccc(Cl)cc3)c2)c1`, the growth is 107% in the experiment on SK-MEL-2 melanoma; 107% in the experiment with EKVX NSCLC; 103% in the experiment on SN12C renal; 86.1% in the experiment with UO-31 renal; 95.6% in the experiment with TK-10 renal; 95.4% in the experiment with CAKI-1 renal. Further, the results for the growth in the experiment on A498 renal, in the experiment with CCRF-CEM leukemia and in the experiment with MOLT-4 leukemia were 94.9%, 92.9% and 93.3%, respectively.
In the case of `CS(=O)(=O)Nc1cc(-c2ccc3ncc(C#N)c(Nc4ccc(F)c(Cl)c4)c3c2)cnc1Cl`, the growth is -59.9% (active) with SK-MEL-2 melanoma; -3.93% (active) with EKVX NSCLC; 18.2% in the experiment with SN12C renal; -6.94% (active) in the experiment on UO-31 renal; -21.6% (active) in the experiment with TK-10 renal; 4.91% (active) with CAKI-1 renal. Moreover, the growth with A498 renal is -83.6% (active); with CCRF-CEM leukemia, 0.41% (active); in the experiment on MOLT-4 leukemia, -22.5% (active).
